Sampled rows, rich in hits. Any-hit rate of the full collection: about 19%.
TDP1 cell noCPT – qHTS for Inhibitors of human tyrosyl-DNA phosphodiesterase 1 (TDP1): qHTS in cells in absence of CPT | DT40 Tdp1-/- hTDP1 cells, no CPT, ATP luminescence, 48 h | Potency, µM (doses to about 46.2 µM), for inactives: at the top dose activity change, negative = growth inhibition, usual class: inhibitors | 420,000 compounds, 15% hits | AID 686978, 2013; note: nearly all actives have a fitted effect of over 55% in size
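Seeded 400 DT40-hTDP1 cells/well (vehicle DMSO, no 20 nM CPT); pinned compounds; ≥48 hr at 37 °C; CellTiter-Glo luminescence as viability measure.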
KB-V1 cytotox – qHTS assay for MDR1-selective chemotherapeutics: Primary screen using the drug-selected MDR subline cells KB-V1. KB-V1 MDR cells viability, CellTiter-Glo, 72 h. Potency, µM (top dose mostly 46.1 µM), actives largely listed as cytotoxic. 400,000 compounds, 3.4% hits; note: nearly all actives have a fitted effect of over 60% in size
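Cytotoxicity via CellTiter-Glo luminescence after 72 h compound exposure at 37 degrees C. Cells: drug-selected KB-V1 line, DMEM phenol-red free plus 10% FBS. Compounds tested at multiple concentrations; normalized data fitted to concentration-effect curves.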
HT1080-NT tox – qHTS for induction of synthetic lethality in tumor cells producing 2HG: qHTS for the HT-1080-NT fibrosarcoma cell line; HT-1080-NT fibrosarcoma viability, CellTiter-Glo ATP luminescence, 48 h; Potency, µM (titrated, usually from 46.1 µM), for inactives: at the top dose activity, negative = less viability, actives largely listed as cytotoxic; 360,000 compounds, 1.6% hits; AID 686970, 2013;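 note: NT is the 2HG producing partner of a matched IDH1 knockdown line; 0% = DMSO-treated cells and -100% = media-only wells without cells; nearly all actives have a fitted effect of over 55% in size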
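HT-1080-NT; 750 cells/well; 5% FBS RPMI; 48 h compound, 37 degrees C; CellTiter-Glo luminescence; curve fitting and curve-class assignment.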
HT1080 IDH1KD tx – qHTS for induction of synthetic lethality in tumor cells producing 2HG: qHTS for the HT-1080-IDH1KD cell line | HT-1080 IDH1 knockdown viability, ATP luminescence, 48 h | Potency, µM (top dose mostly 46.1 µM), inactives show at the top dose activity, negative = toxicity, most hits filed as cytotoxic | 360,000 compounds, 2% hits;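 note: 0% = DMSO wells and -100% = cell-free medium wells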
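Viability of IDH1-knockdown HT-1080 fibrosarcoma cells was assessed by CellTiter-Glo after 48 h at 37 °C with titrated compound; concentration-effect curves were classified by fit quality and response size.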
KB-3-1 cytotox – qHTS assay for MDR1-selective chemotherapeutics: Primary screen using the parental adenocarcinoma cell KB-3-1. KB-3-1 viability, CellTiter-Glo ATP luminescence, 72 h. Potency, µM (doses to about 46.1 µM), usual class: cytotoxic. 400,000 compounds, 1.4% hits. AID 1347075, 2019; note: nearly all actives have a fitted effect of over 60% in size
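KB-3-1 parental drug-naive adenocarcinoma cells in DMEM/10% FBS, incubated 72 h at 37 C with pin-transferred compounds across a concentration series. Viability by CellTiter-Glo luminescence; concentration-response curves fitted after normalization.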
DT40 TDP1 CPT – qHTS for Inhibitors of human tyrosyl-DNA phosphodiesterase 1 (TDP1): qHTS in cells in presence of CPT; chicken DT40 Tdp1-/-;hTDP1 cells + 20 nM CPT, ATP luminescence, 48 h; Potency, µM (highest dose often 46.2 µM), for the others: at the top dose activity change, negative = growth inhibition, actives largely listed as inhibitors; 420,000 compounds, 12% hits; AID 686979, 2013; note: nearly all actives have a fitted effect of over 55% in size
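Chicken DT40 Tdp1-/- cells complemented with human TDP1, 400 cells/well, exposed to compounds plus 20 nM camptothecin for at least 48 h at 37 C; viability read as ATP content by CellTiter-Glo luminescence.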
Active calls of the source: *; i = inactive; ? = inconclusive; · = no result shown; ! = not confirmed by another sample; [ ] = dose if it differs, or a comment. Calls come from the whole dose curve; as a rule, active = well fitted curve in the direction sought with a large enough effect; inconclusive = small, poorly fitted or top-dose-only effect, or another doubt; inactive = no such curve, though single readings can be large; an effect the other way counts as inactive or inconclusive. Unless noted, % is set by controls: 0 for no effect and ±100 for the full control effect; potency is the fitted concentration of half-maximal effect.

SMILES	TDP1 cell noCPT	KB-V1 cytotox	HT1080-NT tox	HT1080 IDH1KD tx	KB-3-1 cytotox	DT40 TDP1 CPT
Cc1ccc(Cl)cc1NC(=O)c1oc2ccc(S(=O)(=O)N(C)C3CCCCC3)cc2c1C	?	·	·	·	·	20.6µM*
O=C(NC1CCCCCC1)c1cc2c(Cl)nc3ccccc3c2s1	-13.5%	?	·	·	i	0.0%
COc1ccc(C(=O)Oc2c(C)occc2=O)cc1OC	-3.2%	?	-4.3%	-2.5%	i	4.5%
COc1ccc(-c2noc(CCC(=O)NC3CCCCCC3)n2)cc1	0.6%	i	8.9%	-4.3%	i	?
COc1ccc(-n2c(Cc3cccn3C)nnc2SCC(=O)Nc2cccc(F)c2)cc1	25.9µM*	i	-4.1%	-3.9%	i	23.1µM*
CCCCNC(=O)C1c2ccccc2OCC(=O)N1Cc1ccc2c(c1)OCO2 (stereo unspecified)	?	i	8.5%	4.7%	i	?
COc1ccc(NC(=O)c2cc(=O)c3cc(C)cc(C)c3o2)cc1	?	i	·	·	i	?
C[C@H](O)[C@@H]1CN2CCc3c([nH]c4ccc(-c5ccc6c(c5)OCO6)cc34)[C@@H]2C[C@@H]1N(C)C(=O)Nc1ccc(F)cc1	5.17µM*	?	?	20.6µM*	5.8µM*	2.91µM*
C[C@@H]1CCCCO[C@H](CN(C)C(=O)Nc2ccc(F)cc2)[C@@H](C)CN([C@H](C)CO)C(=O)c2cc(NC(=O)c3ccccc3)ccc2O1	?	i	-4.2%	-5.1%	i	?
C/C=C/c1cccc(-c2nc(C(=O)NC3Cc4ccccc4C3)cc3c2[C@@H](CCO)N(C(C)=O)C3)c1	?	?	?	?	i	14.6µM*
Cc1ccc(NC(=O)CN(C)C(=O)c2ccc3[nH]c4c(c3c2)CC(C)CC4)cc1 (stereo unspecified)	-36.8%	14.6µM*	-17.0%	-17.2%	?	?
CCOC(=O)N1CCN(C(=O)c2ccc3c(c2)N(CC)CCS3)CC1	?	i	-11.1%	2.6%	i	?
O=S1(=O)N=C(Nc2cccc(C(F)(F)F)c2)c2ccccc21	?	i	·	·	i	?
COCC(=O)N1CCC2(CCCN(c3ncccn3)C2)CC1	0.1%	·	·	·	·	7.9%
CCOC(=O)Cc1ccc(Nc2nc(NC)nc3ccsc23)cc1	18.4µM*	?	?	?	i	20.6µM*
O=C(CCS(=O)(=O)Cc1ccccc1F)NCCc1ccc(Cl)cc1	?	i	7.4%	13.2%	i	-5.4%
O=C(NCCCN1CCCCCC1)c1ccc2c(c1)sc1nc(-c3ccccc3)cn12	3.66µM*	·	·	·	·	6.51µM*
CN(C)CCN(C(=O)C1CCCCC1)c1nc2cc3c(cc2s1)OCCO3	9.2µM*	i	-2.8%	-7.0%	?	-15.1%
Cc1nn(-c2ccccc2)c(C)c1C(=O)OCc1ccc(C#N)cc1	?	i	-0.1%	-1.6%	i	?
CCc1cccc2c(C(=O)C(NCCCOC)c3ccccc3)c[nH]c12 (stereo unspecified)	?	i	16.4µM*	?	i	?
COc1cc(/C=N/NC(=O)c2cccc(S(=O)(=O)N3CCOCC3)c2)cc(OC)c1O	-10.2%	i	8.9%	3.2%	i	-23.7%
Cc1cc2c(cc1C)N[C@]1(C[C@H]3CCCC(=O)N4CC[C@@H](C1)[C@@H]34)C(=NC(C)(C)CC(C)(C)C)N2	11.2µM*	20.6µM*!	-14.6%	-10.9%	?	18.4µM*
COc1cc(OC)c(OC)cc1/C=N/Nc1nc2ccccc2[nH]1	-21.6%	i	3.1%	3.1%	i	2.5%
CCNc1nc(C#N)nc(Nc2ccccc2)n1	11.2µM*	i	·	·	?	?
C[C@@H](NC(=O)c1nc[nH]c1C(=O)NCc1ccc(CNC(=O)OC(C)(C)C)cc1)c1ccccc1	23.1µM*	i	-24.4%	-22.9%	?	?
SMILES	TDP1 cell noCPT	KB-V1 cytotox	HT1080-NT tox	HT1080 IDH1KD tx	KB-3-1 cytotox	DT40 TDP1 CPT
CCOC(=O)N1CCC(NS(=O)(=O)c2cc3c(cc2Cl)NC(=O)CO3)CC1	23.1µM*	i	-9.7%	-0.9%	i	18.4µM*
COc1ccccc1/C=C/C(=O)c1ccc(NC(C)=O)cc1	14.6µM*	i	-19.9%	?	?	?
CC1S/C(=N/N=C2CCC(C(C)(C)C)CC2)NC1=O (stereo unspecified)	?	i	-0.1%	-1.8%	i	?
CC(=O)N1CCN(C(=O)COC(=O)/C=C/c2ccccc2[N+](=O)[O-])CC1	3.3%	·	1.0%	4.7%	·	-19.9%
COc1cc(C2c3c(-c4ccc(C)cc4)n[nH]c3C(=O)N2c2ccc(F)cc2)ccc1O (stereo unspecified)	?	i	·	·	i	?
CC(=O)OCCNc1cc(Sc2nc3ccccc3[nH]2)c2nonc2c1[N+](=O)[O-]	4.11µM*	i	-37.0%	18.4µM*	?	2.31µM*
CC(C)=CCc1c(-c2ccc(O)cc2O)oc2cc3c(c(O)c2c1=O)C=CC(C)(C)O3	23.1µM*	i	0.6%	1.2%	i	23.1µM*
Clc1ccc(C2[C@H]3CN(CC4CCCCC4)[C@H](c4ccccc4)C34CC2(c2ccccc2)C4)cn1 (stereo partly specified)	?	i	1.3%	-3.4%	i	-26.0%
CCOc1ccc(NC(=O)CC2C(=O)N(c3ccc(OC)cc3)C(=O)N2Cc2ccc(OC)cc2)cc1 (stereo unspecified)	?	i	-0.8%	-17.1%	i	?
CC1CCN(c2ccc(NC(=O)C3CCCN3S(=O)(=O)c3ccc(F)cc3)cc2)CC1 (stereo unspecified)	4.11µM*	i	-2.2%[9.24 µM]	-2.2%	i	18.4µM*
CCOc1ccc(S(=O)(=O)Nc2ccc3oc(C)c(C(=O)OC(C)C)c3c2)cc1	·	13µM*	·	·	?	·
C[C@@H](c1ccccc1)N1C[C@@H](COCc2ccccc2)Oc2cc(N3CC[C@H](O)C3)ccc2S1(=O)=O	18.4µM*	?	?	?	i	?
Cc1cc(C)nc(SCc2cccc(C(=O)O)c2)n1	-15.8%	i	?	23.1%	i	-9.2%
Cn1c(=O)c2c(-c3ccccc3)n3c(c2n(C)c1=O)C(c1ccc([N+](=O)[O-])cc1)Nc1ccccc1-3 (stereo unspecified)	14.6µM*	?	·	·	?	16.4µM*
CCOc1ccc(-c2cc(C(=O)N3CCN(C)CC3)c3ccccc3n2)cc1	?	i	6.4%	0.9%	i	?
CC(C)C1N=C(c2ccc3c(c2)OCO3)CC(c2ccccc2O)N1 (stereo unspecified)	4.61µM*	?	?	?	?	5.17µM*
